Measurements taken from PubChem BioAssay (EPA / NIEHS).
Calls of active or inactive are those of the source. The calls were made as follows: active = hit-call score of the fitted dose curve at least 0.9, where 1 is the maximum; inactive = score below 0.9.

Read-out: Pselectin, SELP (gene 6403)
Assay: BSK_4H_Pselectin: BioMAP Diversity Plus: 4H Assay for Pselectin Biomarker Activity (AID 2283026)
Conditions: primary human endothelial cells (HUVEC); actives raise or lower the signal
Summary of the method: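 Endothelial primary cells (human umbilical vein) are dosed, incubated 24 h, and assayed for surface P-selectin by ELISA; responses in either direction are fitted relative to the DMSO negative control.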

Row | SMILES | AC50 | outcome
1 | CCOC(=O)COc1ccc2c(c1)CC(NCC(O)c1cccc(Cl)c1)CC2 (stereo unspecified) | 29.8 µM (active) | –
2 | CCCCCCCCCCCCCCCO | 31.3 µM (active) | –
3 | O=C(CCCCCCCCc1cccnc1)N1CCC(C=C(c2ccccc2)c2ccccc2)CC1 | 6.41 µM (active) | –
4 | CC(C)(O)c1coc(S(=O)(=O)NC(=O)Nc2c3c(cc4c2CCC4)CCC3)c1 | – | inactive
5 | O=C(OC[C@H]1O[C@@H](OC(=O)c2cc(O)c(O)c(OC(=O)c3cc(O)c(O)c(O)c3)c2)[C@H](OC(=O)c2cc(O)c(O)c(OC(=O)c3cc(O)c(O)c(O)c3)c2)[C@@H](OC(=O)c2cc(O)c(O)c(OC(=O)c3cc(O)c(O)c(O)c3)c2)[C@@H]1OC(=O)c1cc(O)c(O)c(OC(=O)c2cc(O)c(O)c(O)c2)c1)c1cc(O)c(O)c(OC(=O)c2cc(O)c(O)c(O)c2)c1 | 6.1 µM (active) | –
6 | COCCOc1cc2cc(C(=O)NC3CCN(C(C)C)CC3)n(CC(=O)Nc3ccc(Cl)cn3)c2cn1 | – | inactive
7 | CC(C)CCCCCCOC(=O)c1ccc(C(=O)OCCCCCCC(C)C)c(C(=O)OCCCCCCC(C)C)c1 | – | inactive
8 | Cn1c(=O)cc(Oc2ccc(F)cc2F)c2cnc(NCC(C)(C)O)nc21 | – | inactive
9 | Cc1c(-c2cccnc2)c2ccccc2n1CCCCC(=O)O | – | inactive
10 | CC[C@H](C)C(=O)O[C@H]1C[C@@H](C)C=C2C=C[C@H](C)[C@H](CC[C@@H]3C[C@@H](O)CC(=O)O3)[C@H]21 | 32.9 µM (active) | –
11 | CC[C@H]1OC(=O)[C@H](C)[C@@H](O[C@H]2C[C@@](C)(OC)[C@@H](O)[C@H](C)O2)[C@H](C)[C@@H](O[C@@H]2O[C@H](C)C[C@H](N(C)C)[C@H]2O)[C@](C)(O)C[C@@H](C)C(=O)[C@H](C)[C@@H](O)[C@]1(C)O | – | inactive
